# Measurements: the supplement of paper PMC6555819
# System: RXRa homodimer (NR concentration 180 nM)
# Assay: PBM binding z-score (relative to random genomic background probes); higher = stronger binding; sequences stand for … in GC…GCGATTGACAGCGTAGAATGAAGG
# Procedure, shortened: (§1)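 For binding z-scores, the reference was random background probes on custom Agilent 4×180K protein-binding microarrays. These arrays were incubated 1 h with ligand-free nuclear receptor dimers in PBS pH 7.4, 2% milk, 0.02% Triton X-100, 1 mM DTT, 0.2 mg/mL BSA and 0.4 mg/ml salmon testes DNA. Fluorescence was scanned after antibody detection of each partner (one per run) and regression-normalized.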
row,Sequence,PBM binding z-score
1,CAAACTAGGTCAAGAAGTCAAAGTCCGCTTCCCG,2.97
2,TCTTGTAGATCAACAGGAGGTCAAGAAAGATCGA,3.64
3,TCAGACAGGTGAAGGGAACTCAGGTACGCAGTCG,0.877
4,ATAATGAGGTTACCAAAGATCAGGGAAACGCTTG,2.72
5,TCGAGTAGGTTAGTCGGGGCATCCAGCCAACATA,0.28
6,ACAGACAGGTGATGAATGTAACTCAGGCTATCAT,0.591
7,GCTATAAGTTGAAAGGGCAACCGAATGATTCTCG,2.42
8,ATATGTAGGGTAGCTGGGGTCATTCAGACTAGGC,5.16
9,CCGCCTGGGGCAAAGGTTACCATACTCAGTACGA,3.55
10,ACTATTAGTTGACTTAGGGCAACCTATACGACGC,0.654
11,ATCTCTAGGTAAGACTCAGTTCGGTGAAGAACGC,-0.00788
12,TCTTGTAGATCATAGGTTAAGAAAGCCGAAGCCT,1.34
13,AGAATGAGGTTAGGATCAGGGAAACAGAATACAT,1.37
14,GCTAGTTGGTCAGTAAAAGGTCACCCACCGGTCG,5.13
15,CGCCCAAGGTCAAAGGTCAGTGAAGAGATGACGG,10
16,TCTAGTTGGTGAAAGGTCACACACTCGAAATGCG,7.42
17,ATATGTAGGTTAGCTGGGATCATTCAGACTAGGC,0.95
18,CGTCCAAGGTCATAGGACGTCAGTGAAGACAGAT,5.36
19,TCTGCTAGGTCAGTTGGTCAGATAACGAGCTGCC,1.03
20,TAGCCTAGGTCATTCAGGGTCCAGTATAGAAAGC,3.11

row,Sequence,PBM binding z-score
1,ATCTCGAGGTAACCAAGTTCAGTGAATGCCGAAC,0.825
2,CCTTCTGGGCCAAAGGTCATTGATTCCAATGCTC,6.15
3,GTACCAAGGTGAATAGGTCGTTGTTGAGTAGGCG,1.64
4,CGAACTAGGTCATCCAGGACAGTGAGTACATTGA,3.02
5,CGTCCAAGGTCAGCAGGTCAGCGAAAGCGACGTG,5.67
6,GCCATTAGTTGAAAGGGCAACCGAATGATTCTCG,1.24
7,CCTATTAGTTGAACATAAGGGCAACCGAAGCTCG,0.64
8,CAAACTAGGTGAAGGTCAAAGTCGGTTTGTGCCA,4.34
9,CCTACAGGGCCAAAAAGGTCATTGATGCCGATAA,5.08
10,CATACAGGGTCAGCTAGGCCAGATTAGGGACGGC,4.12
11,GGAACGAGGGCATTCGAGTTGATACCATGGCGAT,0.823
12,CCTACTGGGCCACGAAAGGTCATTAATTCAGTGA,4.52
13,TCTCGGAGGACTCGAAGGTCAGAGCTTTCCAGAG,1.41
14,GCAGACAGGTGAAATGCAGGTAACTCAGGGTGGC,0.602
15,AGAAGGAGGTTATTAAGATCAGGGAATTGCGGTC,1.36
16,ATCTCTAGGTAACCAAGTTCAGTGATTGCCGAAC,0.505
17,GCAGACAGGTGAAACGCAGGTAGCTCAGGGTGGC,0.367
18,CCTAGTTGGTCAGGAGGTCACACACCGGATATGA,4.83
19,TCTTGTAGATCAACAGGAGGTTAAGAATGATCGA,0.964
20,ACTATTAGTTGAGACGAGGGCAACCAATAGGTTG,0.753

# System: THRa:RXRa (NR concentration 90 nM, RXRa partner concentration 90 nM)
# Assay: as above
# Procedure, shortened: as §1
row,Sequence,PBM binding z-score
1,CAAACTAGGTCAAGAAGTCAAAGTCCGCTTCCCG,2.65
2,TCTTGTAGATCAACAGGAGGTCAAGAAAGATCGA,3.02
3,TCAGACAGGTGAAGGGAACTCAGGTACGCAGTCG,0.891
4,ATAATGAGGTTACCAAAGATCAGGGAAACGCTTG,2.8
5,TCGAGTAGGTTAGTCGGGGCATCCAGCCAACATA,1.05
6,ACAGACAGGTGATGAATGTAACTCAGGCTATCAT,0.0526
7,GCTATAAGTTGAAAGGGCAACCGAATGATTCTCG,1.16
8,ATATGTAGGGTAGCTGGGGTCATTCAGACTAGGC,4.74
9,CCGCCTGGGGCAAAGGTTACCATACTCAGTACGA,2.05
10,ACTATTAGTTGACTTAGGGCAACCTATACGACGC,1.72
11,ATCTCTAGGTAAGACTCAGTTCGGTGAAGAACGC,0.483
12,TCTTGTAGATCATAGGTTAAGAAAGCCGAAGCCT,0.458
13,AGAATGAGGTTAGGATCAGGGAAACAGAATACAT,2.13
14,GCTAGTTGGTCAGTAAAAGGTCACCCACCGGTCG,3.42
15,CGCCCAAGGTCAAAGGTCAGTGAAGAGATGACGG,4.83
16,TCTAGTTGGTGAAAGGTCACACACTCGAAATGCG,3.97
17,ATATGTAGGTTAGCTGGGATCATTCAGACTAGGC,1.95
18,CGTCCAAGGTCATAGGACGTCAGTGAAGACAGAT,3.83
19,TCTGCTAGGTCAGTTGGTCAGATAACGAGCTGCC,1.38
20,TAGCCTAGGTCATTCAGGGTCCAGTATAGAAAGC,4.2

row,Sequence,PBM binding z-score
1,ATCTCGAGGTAACCAAGTTCAGTGAATGCCGAAC,2.41
2,CCTTCTGGGCCAAAGGTCATTGATTCCAATGCTC,3.44
3,GTACCAAGGTGAATAGGTCGTTGTTGAGTAGGCG,1.81
4,CGAACTAGGTCATCCAGGACAGTGAGTACATTGA,3.65
5,CGTCCAAGGTCAGCAGGTCAGCGAAAGCGACGTG,4.07
6,GCCATTAGTTGAAAGGGCAACCGAATGATTCTCG,0.595
7,CCTATTAGTTGAACATAAGGGCAACCGAAGCTCG,2.06
8,CAAACTAGGTGAAGGTCAAAGTCGGTTTGTGCCA,3.14
9,CCTACAGGGCCAAAAAGGTCATTGATGCCGATAA,3.21
10,CATACAGGGTCAGCTAGGCCAGATTAGGGACGGC,3.18
11,GGAACGAGGGCATTCGAGTTGATACCATGGCGAT,3.34
12,CCTACTGGGCCACGAAAGGTCATTAATTCAGTGA,3.67
13,TCTCGGAGGACTCGAAGGTCAGAGCTTTCCAGAG,1.65
14,GCAGACAGGTGAAATGCAGGTAACTCAGGGTGGC,1.38
15,AGAAGGAGGTTATTAAGATCAGGGAATTGCGGTC,1.18
16,ATCTCTAGGTAACCAAGTTCAGTGATTGCCGAAC,1.44
17,GCAGACAGGTGAAACGCAGGTAGCTCAGGGTGGC,0.401
18,CCTAGTTGGTCAGGAGGTCACACACCGGATATGA,3.61
19,TCTTGTAGATCAACAGGAGGTTAAGAATGATCGA,0.774
20,ACTATTAGTTGAGACGAGGGCAACCAATAGGTTG,2.89
